# Measured values as given in PubChem BioAssay AID1159580 (chemical genetic matrix, 2015).
# The campaign covered roughly 5,500 compounds. About 2,000 (36%) were called active. Not shown: some 18% with an inconclusive outcome. This is one part of the list. Values without a mark were called inactive. Cut-off read from the data, not from the text of the source: active = normalized growth mostly below about 0.91 (no sharp cut-off); inconclusive = no clear call, values can overlap the other calls; inactive = mostly above about 0.92.
# Assay: chemical genetic growth profiling, strain panel (AID 1159580);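 note: tested at 20 µM; growth read once vehicle control cultures reached saturation at 30 °C; 1 = growth at the plate median or of vehicle wells; lower values mean less growth of the strain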
# Details: S. cerevisiae deletion strains, growth OD
# [1] = locus YDL101C, strain DUN1, active compounds read low
# [2] = locus YHR030C, strain SLT2, active compounds read low
smiles,measurement,setting,value
COc1ccc(S(=O)(=O)Nc2ccccc2Oc2ccc(Cl)cc2Cl)cc1OC,normalized growth,"locus YAL013W, strain DEP1, active compounds read low",1.01
same,normalized growth,"locus YBR229C, strain ROT2, active compounds read low",1.01
same,normalized growth,"locus YCL061C, strain MRC1, active compounds read low",1.07
same,normalized growth,[1],1.08
same,normalized growth,"locus YDL134C, strain PPH21, active compounds read low",1.01
same,normalized growth,"locus YDR150W, strain NUM1, active compounds read low",0.933
same,normalized growth,"locus YEL061C, strain CIN8, active compounds read low",0.999
same,normalized growth,"locus YGR078C, strain PAC10, active compounds read low",1.04
same,normalized growth,"locus YGR229C, strain SMI1, active compounds read low",0.995
same,normalized growth,[2],1.06
same,normalized growth,"locus YHR087W, strain rtc3, active compounds read low",0.988
same,normalized growth,"locus YJL187C, strain SWE1, active compounds read low",1
same,normalized growth,"locus YJR043C, strain POL32, active compounds read low",1.05
same,normalized growth,"locus YJR075W, strain HOC1, active compounds read low",1
same,normalized growth,"locus YKL190W, strain CNB1, active compounds read low",1.01
same,normalized growth,"locus YLR039C, strain RIC1, active compounds read low",1.06
same,normalized growth,"locus YLR058C, strain SHM2 (second series), active compounds read low",0.988
same,normalized growth,"locus YLR085C, strain ARP6, active compounds read low",1.08
same,normalized growth,"locus YLR262C, strain YPT6, active compounds read low",0.99
same,normalized growth,"locus YML094W, strain GIM5, active compounds read low",1
same,normalized growth,"locus YMR219W, strain ESC1, active compounds read low",1
same,normalized growth,"locus YMR263W, strain SAP30, active compounds read low",0.967
same,normalized growth,"locus YMR307W, strain GAS1, active compounds read low",0.986
same,normalized growth,"locus YNL128W, strain TEP1, active compounds read low",1
same,normalized growth,"locus YNL153C, strain GIM3, active compounds read low",1.03
same,normalized growth,"locus YNL298W, strain CLA4 (second series), active compounds read low",1.05
same,normalized growth,"locus YNL322C, strain KRE1, active compounds read low",0.988
same,normalized growth,"locus YNR030W, strain Alg12, active compounds read low",1.02
same,normalized growth,"locus YPL055C, strain LGE1, active compounds read low",0.959
same,normalized growth,"locus YPL241C, strain CIN2, active compounds read low",1.03
same,normalized growth,"locus YPR135W, strain CTF4, active compounds read low",1.03
N#Cc1ccc(S(=O)(=O)Nc2ccccc2Oc2ccc(Cl)cc2Cl)cc1,normalized growth,"locus YAR019C, strain CDC15, active compounds read low",0.98
same,normalized growth,"locus YBL105C, strain PKC1, active compounds read low",0.98
same,normalized growth,"locus YBR135W, strain CKS1, active compounds read low",0.976
same,normalized growth,"locus YBR136W, strain MEC1, active compounds read low",0.985
same,normalized growth,"locus YBR160W, strain CDC28, active compounds read low",0.983
same,normalized growth,"locus YDL017W, strain CDC7, active compounds read low",0.979
same,normalized growth,"locus YDL028C, strain MPS1, active compounds read low",0.979
same,normalized growth,[1],0.986
same,normalized growth,"locus YDL108W, strain KIN28, active compounds read low",0.973
same,normalized growth,"locus YDL132W, strain cdc53, active compounds read low",0.979
same,normalized growth,"locus YDL214C, strain PRR2, active compounds read low",0.968
same,normalized growth,"locus YDR052C, strain DBF4, active compounds read low",0.979
same,normalized growth,"locus YDR054C, strain cdc34, active compounds read low",0.974
same,normalized growth,"locus YDR226W, strain ADK1, active compounds read low",0.969
same,normalized growth,"locus YDR477W, strain SNF1, active compounds read low",0.935
same,normalized growth,"locus YER123W, strain YCK3, active compounds read low",0.948
same,normalized growth,"locus YER133W, strain GLC7, active compounds read low",0.928
same,normalized growth,"locus YFL009W, strain cdc4, active compounds read low",0.987
same,normalized growth,"locus YFL029C, strain CAK1, active compounds read low",0.979
same,normalized growth,"locus YFR003C, strain YPI1, active compounds read low",0.974
same,normalized growth,"locus YFR019W, strain FAB1, active compounds read low",0.955
same,normalized growth,"locus YFR028C, strain CDC14, active compounds read low",0.98
same,normalized growth,"locus YGR040W, strain KSS1, active compounds read low",0.945
same,normalized growth,"locus YGR052W, strain FMP48, active compounds read low",0.985
same,normalized growth,"locus YGR092W, strain DBF2, active compounds read low",0.879
same,normalized growth,[2],0.88
same,normalized growth,"locus YHR079C, strain IRE1, active compounds read low",0.931
same,normalized growth,"locus YHR082C, strain KSP1, active compounds read low",1.07
same,normalized growth,"locus YHR205W, strain SCH9, active compounds read low",0.936
same,normalized growth,"locus YIL147C, strain SLN1, active compounds read low",0.986
same,normalized growth,"locus YJL095W, strain BCK1, active compounds read low",0.905
same,normalized growth,"locus YJL128C, strain PBS2, active compounds read low",0.961
same,normalized growth,"locus YJL157C, strain FAR1, active compounds read low",0.947
same,normalized growth,"locus YJR016C, strain ILV3, active compounds read low",0.97
same,normalized growth,"locus YJR066W, strain TOR1 (second series), active compounds read low",0.9
same,normalized growth,"locus YJR066W, strain TOR1, active compounds read low",1.04
same,normalized growth,"locus YKL048C, strain ELM1, active compounds read low",0.959
same,normalized growth,"locus YKL067W, strain YNK1, active compounds read low",0.973
same,normalized growth,"locus YKL101W, strain HSL1, active compounds read low",0.957
same,normalized growth,"locus YKL193C, strain SDS22, active compounds read low",0.978
same,normalized growth,"locus YKL203C, strain TOR2, active compounds read low",1.02
same,normalized growth,"locus YLR113W, strain HOG1, active compounds read low",0.836 (active)
same,normalized growth,"locus YLR133W, strain CKI1, active compounds read low",0.972
same,normalized growth,"locus YLR403W, strain SFP1, active compounds read low",0.912
same,normalized growth,"locus YML070W, strain DAK1, active compounds read low",0.94
same,normalized growth,"locus YMR001C, strain CDC5, active compounds read low",0.982
same,normalized growth,"locus YMR205C, strain PFK2 (second series), active compounds read low",0.972
same,normalized growth,"locus YMR277W, strain FCP1, active compounds read low",0.973
same,normalized growth,"locus YNL006W, strain LST8, active compounds read low",0.977
same,normalized growth,"locus YNL020C, strain ARK1, active compounds read low",0.965
same,normalized growth,"locus YNL161W, strain CBK1, active compounds read low",0.982
same,normalized growth,"locus YNL183C, strain NPR1, active compounds read low",1.08
same,normalized growth,"locus YNL207W, strain RIO2, active compounds read low",0.979
same,normalized growth,"locus YNL222W, strain SSU72, active compounds read low",0.978
same,normalized growth,"locus YNL307C, strain MCK1 (second series), active compounds read low",0.965
same,normalized growth,"locus YOL078W, strain AVO1, active compounds read low",0.971
same,normalized growth,"locus YOL136C, strain PFK27, active compounds read low",0.967
same,normalized growth,"locus YOR061W, strain CKA2, active compounds read low",0.872
same,normalized growth,"locus YOR119C, strain RIO1, active compounds read low",1.01
same,normalized growth,"locus YOR231W, strain MKK1, active compounds read low",1.01
same,normalized growth,"locus YOR329C, strain SCD5, active compounds read low",0.982
same,normalized growth,"locus YPL031C, strain PHO85, active compounds read low",0.926
same,normalized growth,"locus YPL153C, strain RAD53, active compounds read low",0.945
same,normalized growth,"locus YPL204W, strain HRR25, active compounds read low",0.949
same,normalized growth,"locus YPL209C, strain IPL1, active compounds read low",0.983
same,normalized growth,"locus YPL256C, strain CLN2, active compounds read low",0.967
same,normalized growth,"locus YPR025C, strain CCL1, active compounds read low",0.976
same,normalized growth,"locus YPR106W, strain ISR1, active compounds read low",0.96
same,normalized growth,"locus YPR111W, strain DBF20, active compounds read low",0.963
same,normalized growth,"strain NNK1, active compounds read low",0.981
same,normalized growth,"strain TSCII, active compounds read low",0.99
